The structures appear in SMILES notation. Records with an inconclusive call do not appear. Entries that show only a call come without a potency. The source made the active and inactive calls. Calls come from the whole dose curve; as a rule, active = well fitted cell-killing curve with a large enough effect in the repeat runs; inconclusive = weak or mixed curves, or effect the other way; inactive = flat fitted curve, though single readings scatter.

The nature of assay [1]: cAMP Responsive Elements (CRE) small molecule antagonists, cell-based qHTS assay: qHTS cell viability counter screen (AID 2060913). Note: nearly all actives have a fitted effect of over 40% in size. In outline:
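Steps: cells plated and held 18 hrs at 37 C/5% CO2; compounds and NKH477 (0.25 uM final) added; 3 hrs incubation; reporter substrate read; CellTiter-Glo added to measure cytotoxicity by luminescence.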
For orientation: In qHTS, concentration-response curves come from the screen itself.

Assay [2] is described as follows: cAMP Responsive Elements (CRE) small molecule agonists, cell-based qHTS assay: qHTS cell viability counter screen (AID 2060914). Note: nearly all actives have a fitted effect of over 50% in size. In outline: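 In the same wells as the reporter read, viability of CRE-bla HEK 293T cells was quantified by CellTiter-Glo luminescence after a 3 h compound exposure.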
Potency is the fitted concentration of half-maximal effect.

Regarding `C#CCC1=C(C)C(OC(=O)C2C(C=C(C)C)C2(C)C)CC1=O` (centres undefined), the Potency result in assay [1] and in assay [2] was “inactive” throughout.
For the compound `COC[C@@H](NC(C)=O)C(=O)NCc1ccccc1`, the Potency result in assay [1] and in assay [2] was “inactive” each time.
For the compound `CC(Cl)C(=O)O` (centres undefined), the Potency entry in assay [1] and in assay [2] was “inactive” throughout.
For the compound `CN(C)[C@@H]1C(=O)C(C(N)=O)=C(O)[C@@]2(O)C(=O)C3=C(O)c4c(O)cccc4[C@@](C)(O)[C@H]3[C@H](O)[C@@H]12`, the Potency result in assay [1] and in assay [2] was “inactive” throughout.
As for `NC(=S)C(N)=S`, the Potency entry in assay [1] and in assay [2] was “inactive” throughout.
For the compound `C[C@]12CC[C@H]3[C@@H](CCC4=CC(=O)CC[C@@H]43)[C@@H]1CC[C@@H]2OC(=O)CCc1ccco1`, the Potency entry in assay [1] and in assay [2] was “inactive” throughout.
For the compound `CCCCC1C(=O)NC(=O)N(C2CCCCC2)C1=O` (centres undefined), the Potency entry in assay [1] and in assay [2] was “inactive” throughout.
With `O=C(O)c1ccccn1`, the Potency result in assay [1] and in assay [2] was “inactive” in each case.
Take `Fc1cccc(Cl)c1CCl`: the Potency entry in assay [1] and in assay [2] was “inactive” in each case.
For `CN(C)CCC#N`, the Potency result in assay [1] and in assay [2] was “inactive” each time.
Regarding `CCCCn1cc[n+](C)c1.[Cl][Fe-]([Cl])([Cl])[Cl]`, the Potency entry in assay [1] and in assay [2] was “inactive” throughout.
On to `C[C@@H]1CC[C@@]2(OC1)O[C@H]1[C@@H](O)[C@H]3[C@@H]4CC[C@H]5C[C@@H](O[C@@H]6O[C@H](CO)[C@H](O[C@@H]7O[C@H](CO)[C@@H](O)[C@H](O[C@@H]8OC[C@@H](O)[C@H](O)[C@H]8O)[C@H]7O[C@@H]7O[C@H](CO)[C@@H](O)[C@H](O[C@@H]8O[C@H](CO)[C@@H](O)[C@H](O)[C@H]8O)[C@H]7O)[C@H](O)[C@H]6O)[C@H](O)C[C@]5(C)[C@H]4CC[C@]3(C)[C@H]1[C@@H]2C`, for which the Potency in assay [1] was 32.5 µM (active); in assay [2], 29 µM (active).
For `CC[C@@H](CO)NC(=O)[C@@H]1C=C2c3cccc4[nH]cc(c34)C[C@H]2N(C)C1` the same measures were “inactive” and “inactive”.
The corresponding values for `Oc1c(Cl)c(Cl)c(Cl)c(Cl)c1Cl` are “inactive” and “inactive”.
For `O=CC(Br)(Br)Br` the same measures were “inactive” and “inactive”.
Turning to `CN1C(=S)CN=C(c2ccccc2)c2cc(Cl)ccc21`, the Potency result in assay [1] and in assay [2] was “inactive” in each case.
`O=C(O)c1ccccc1O`: the Potency result in assay [1] and in assay [2] was “inactive” each time.
For the compound `O=c1[nH]c(=O)[nH]c(=O)[nH]1`, the Potency result in assay [1] and in assay [2] was “inactive” in each case.
Turning to `CCCCn1cc[n+](C)c1C`, the Potency entry in assay [1] and in assay [2] was “inactive” in each case.
For `CCCCCCCCc1ccc(O)cc1`, the Potency entry in assay [1] and in assay [2] was “inactive” in each case.
With `O=P(OCC(Br)CBr)(OCC(Br)CBr)OCC(Br)CBr` (centres undefined), the Potency result in assay [1] and in assay [2] was “inactive” throughout.
In the case of `C=C(C#N)CCC#N`, the Potency result in assay [1] and in assay [2] was “inactive” each time.
Take `O=[N+]([O-])c1cc(Cl)c(Cl)cc1Cl`: the Potency result in assay [1] and in assay [2] was “inactive” in each case.
Take `ClC(Cl)=C(c1ccc(Cl)cc1)c1ccccc1Cl`: the Potency result in assay [1] and in assay [2] was “inactive” throughout.
Take `Nc1cc(Cl)cc(C(=O)O)c1Cl`: the Potency result in assay [1] and in assay [2] was “inactive” in each case.
For the compound `O=C1CN=C(c2ccccc2)c2cc(Cl)ccc2N1CC1CC1`, the Potency entry in assay [1] and in assay [2] was “inactive” throughout.
As to `CC[C@H](C)[C@H]1O[C@]2(C=C[C@@H]1C)C[C@@H]1C[C@@H](C/C=C(\C)[C@@H](O[C@H]3C[C@H](OC)[C@@H](O[C@H]4C[C@H](OC)[C@@H](NC)[C@H](C)O4)[C@H](C)O3)[C@@H](C)/C=C/C=C3\CO[C@@H]4[C@H](O)C(C)=C[C@@H](C(=O)O1)[C@]34O)O2`, the Potency is 15.4 µM (active) in assay [1] and 19.3 µM (active) in assay [2].
The corresponding values for `CCCCN(CCCC)C(=S)[S-].CCCCN(CCCC)C(=S)[S-].[Ni+2]` are “inactive” and “inactive”.
As to `CNC(=O)O/N=C(\SC)C(=O)N(C)C`, the Potency entry in assay [1] and in assay [2] was “inactive” throughout.
For the compound `COP(=S)(OC)Oc1ccc(Sc2ccc(OP(=S)(OC)OC)cc2)cc1`, the Potency result in assay [1] and in assay [2] was “inactive” throughout.
Regarding `CC(=O)OC1(c2ccccc2)CCN(CCc2ccccc2)CC1`, the Potency result in assay [1] and in assay [2] was “inactive” each time.
`O=c1ssc(Cl)c1Cl`: the Potency result in assay [1] and in assay [2] was “inactive” each time.
For `CC(=[OH+])/C=C(/C)[O-].CC(=[OH+])/C=C(\C)[O-].CC(=[OH+])/C=C(\C)[O-].[Fe]`, the Potency result in assay [1] and in assay [2] was “inactive” in each case.
For `C[C@]12CCC(=O)C(O)=C1CC[C@@H]1[C@@H]2CC[C@]2(C)C(=O)CC[C@@H]12`, the Potency result in assay [1] and in assay [2] was “inactive” each time.
With `CC(C)(OO)c1ccccc1`, the Potency entry in assay [1] and in assay [2] was “inactive” throughout.
Regarding `COc1ccc(-c2ccccc2)cc1NNC(=O)OC(C)C`, the Potency entry in assay [1] and in assay [2] was “inactive” throughout.
Consider `N#CN=C(N)N`, for which the Potency result in assay [1] and in assay [2] was “inactive” in each case.
Consider `C=CC(=O)NCNC(=O)C=C`, for which the Potency result in assay [1] and in assay [2] was “inactive” in each case.
In the case of `CNC(=O)N(C)c1nnc(C(C)(C)C)s1`, the Potency result in assay [1] and in assay [2] was “inactive” each time.
On to `CCC(=O)C(CCN(C)C)(c1ccccc1)c1ccccc1`, for which the Potency entry in assay [1] and in assay [2] was “inactive” in each case.
Regarding `CC(=O)Nc1cc([As](=O)(O)O)ccc1O`, the Potency result in assay [1] and in assay [2] was “inactive” each time.
For the compound `CN1C[C@H](CNC(=O)OCc2ccccc2)C[C@@H]2c3cccc4c3c(cn4C)C[C@H]21`, the Potency result in assay [1] and in assay [2] was “inactive” each time.

The values above are taken from PubChem BioAssay (Tox21).
